Screening data from PubChem BioAssay.
Many of the other results were omitted from the sample, so hits are more common in it than they were.
Lassa entry inh = qHTS for Inhibitors of binding or entry into cells for Lassa Virus | 300,000 tested, 1.2% active | Potency, µM (series often up to 37.9 µM), without a hit: at the highest dose activity change, negative = inhibition, usual class: inhibitors | Lassa virus pseudotype entry inhibition, cell reporter | AID 540256, 2011; calls by dose curve; tested in HEK293 cells; also: potency is read from the fitted curve at half-maximal effect; % is scaled to controls: 0 for no effect and ±100 for the full control effect; nearly all actives have a fitted effect of over 50% in size
VACV mCherry inh = qHTS for Stage-Specific Inhibitors of Vaccinia Orthopoxvirus: mCherry Reporter Primary qHTS; Vaccinia virus mCherry reporter infection, fluorescence; Potency, µM (doses to about 36.5 µM), without a hit: top-dose activity change, negative = inhibition, actives largely listed as inhibitors; 310,000 tested, 0.63% active; AID 720579, 2013; calls by dose curve; tested in A549 cells; also: potency is read from the fitted curve at half-maximal effect; % is scaled to controls: 0 for no effect and ±100 for the full control effect; nearly all actives have a fitted effect of over 35% in size
Marburg entry inh = qHTS for inhibitors of binding or entry into cells for Marburg Virus; Marburg virus pseudotyped entry inhibition, cell reporter; Potency, µM (doses to about 37.8 µM), for inactives: top-dose activity change, negative = inhibition, usual class: inhibitors; 300,000 tested, 1.8% active; AID 540276, 2011; calls by dose curve; tested in HEK293 cells; also: potency is read from the fitted curve at half-maximal effect; % is scaled to controls: 0 for no effect and ±100 for the full control effect
Vaccinia Venus = qHTS for Stage-Specific Inhibitors of Vaccinia Orthopoxvirus: Venus Reporter Primary qHTS | Vaccinia virus Venus reporter expression, fluorescence | Potency, µM (doses to about 36.5 µM), without a hit: at the top dose activity change, negative = inhibition, hits mostly inhibitors | 330,000 tested, 0.46% active; calls by dose curve; tested in A549 cells; also: potency is read from the fitted curve at half-maximal effect; % is scaled to controls: 0 for no effect and ±100 for the full control effect; nearly all actives have a fitted effect of over 30% in size
Shiga toxin inh = A qHTS for Small Molecule Inhibitors of Shiga Toxin | Vero cells, Shiga toxin protein synthesis inhibition reporter | inhibition, % at 38.7 µM | 290,000 tested, 9.2% active; in the data active = inhibition mostly above about 28%, no sharp cut-off; inactive = mostly below about 43%; also: 0% is about no effect
Cycloheximide cs = Cycloheximide Counterscreen for Small Molecule Inhibitors of Shiga Toxin; AID 2314, 2010; 300,000 tested, 12% active; max response, %; cell reporter, cycloheximide protein synthesis inhibition counterscreen; in the data active = max response mostly above about 13%, no sharp cut-off; inactive = mostly below about 14%; also: read at 38.3 µM for the half of the compounds with a filed dose; 0% is about no effect
Numbers without * were called inactive; i = inactive; ? = inconclusive; nt = not tested or not shown; + = active, no number; ! = a repeat was not active; [ ] = remark or other dose.

SMILES	Lassa entry inh	VACV mCherry inh	Marburg entry inh	Vaccinia Venus	Shiga toxin inh	Cycloheximide cs
Cc1ccc(C)c(NC(=O)CSc2ncc3c(n2)-c2ccc(Cl)cc2N(C)S3(=O)=O)c1	25%[46.1 µM]	-3%[7.34 µM]	nt	-1%[7.34 µM]	nt	nt
COc1cccc(N/C=C/C(=O)c2ccc(OC)c(OC)c2)c1	nt	nt	nt	nt	46*	27*
Cc1ccc(S(=O)(=O)NC(Cc2ccccc2)C(=O)O)cc1 (stereo not drawn)	8%	-19%	1%[46.1 µM]	-15%	12	-5
COc1ccc(CCC(=O)Nc2ccc3c(c2)OCCO3)cc1	15%	-5%	7%	-18%	39	26*
CCS(=O)(=O)N1CC(=O)N(c2cccc(C)c2C)C(C)(C(=O)NC2CCCCCC2)C1 (stereo not drawn)	3%[46.1 µM]	-6%	nt	-4%	nt	nt
COc1ccccc1Nc1nnc(SCC2CCCCO2)s1 (stereo not drawn)	nt	-19%	7.1µM*	-27%	51	26*
O=C(NC1c2ccccc2-c2ccccc21)N1CCOCC1	24%	11µM*	-16%	10µM*	-8	-3
CCCc1nnc(SCC(=O)NC2CC2)n1CC	?	i	4%[46.1 µM]	-18%	-5	-9
COc1ccc2c(c1OC)C(=O)N(c1nc(SC)n[nH]1)C2=O	-1%	i	10%	-19%	5	-1
C/C(=N\NC(=O)c1cccnc1)c1ccc(Br)cc1	13%[46.1 µM]	-2%	15%[46.1 µM]	-2%	27	16*
O=C(COC(=O)c1ccc(S(=O)(=O)N2CCCC2)cc1)NCc1ccco1	16%	-15%	10%[46.1 µM]	-14%	1	3
CCOC(=O)Cn1nc(C)cc1NC(=O)c1cccnc1	5%	-17%	-2%	-10%	19	12
CC1=C(C(=O)Nc2cccnc2)C(c2ccc(F)cc2)n2nc(SCc3ccccc3)nc2N1 (stereo not drawn)	1%[46.1 µM]	-13%	20%[46.1 µM]	4%	nt	nt
Cc1cccc(N=Nc2c(O)[nH]c3ccc(Br)cc23)c1	6%[46.1 µM]	-24%	5%[46.1 µM]	-13%	31*	39*
Cc1ccc(C(=O)Nc2ccc(N3CCN(C)CC3)cc2)c(Cl)c1	17%[46.1 µM]	i	?	-8%	62*	42*
O=C1CC(C(F)(F)C(F)(F)C(F)(F)F)=Nc2ccccc2N1	-6%	nt	7%	nt	-8	-1
CCN(C(=O)C1CCCCC1)c1nnc(-c2cccnc2)s1	-25%	i	-6%[46.1 µM]	-5%	-3	12
CC1(C)C(C(=O)O)N2C(=O)CC2S1(=O)=O (stereo not drawn)	nt	nt	nt	nt	-2	-1
CCC(O)CNC(=O)c1cnn(-c2ncc3c(n2)-c2ccccc2CCC3)c1C1CC1 (stereo not drawn)	nt	-5%	nt	-6%	nt	nt
COc1cc(/C=N/c2oc(-c3ccccc3)cc2C#N)ccc1O	11%	nt	3%	nt	28	19*
COc1ccccc1CNC(=O)CCn1c(=O)c2ccccc2n(CC(=O)Nc2cc(Cl)ccc2C)c1=O	-19%[46.1 µM]	-5%	?	-2%	nt	nt
CCCCC(=O)OCC(=O)c1ccc(OCC)cc1	?	-10%	24%	-2%	22*	58*
CCc1nnc(NC(=O)c2cccc(C(=O)Nc3nnc(CC)s3)n2)s1	?	-19%	?	-16%	-16	-7
CS(=O)(=O)NCCNc1ncc(C(F)(F)F)cc1Cl	0%	-22%	-8%[46.1 µM]	-14%	14	8
O=C(NCCc1c[nH]c2ccccc12)c1ccc(Cl)cc1	nt	nt	nt	nt	127*	48*
SMILES	Lassa entry inh	VACV mCherry inh	Marburg entry inh	Vaccinia Venus	Shiga toxin inh	Cycloheximide cs
CCOC(=O)C1(Cc2ccccc2)CCCN(C2CCCC2)C1 (stereo not drawn)	23%[46.1 µM]	?	?	?	-6	-2
Cc1cccc(-c2cccc(NC(=O)C3CCCN(C(=O)c4csc(C)n4)C3)c2)c1 (stereo not drawn)	nt	nt	nt	nt	46*	17*
CC(=O)/C(C#N)=C1\NC(=O)C(Cc2cc(Cl)ccc2Cl)S1 (stereo not drawn)	nt	nt	nt	nt	3	-1
CCOc1ccc2[nH]c(C(=O)N/N=C/c3ccccc3OC)cc2c1	?	?	?	?	20	-1
CCOc1ccccc1C(=O)Nc1ccc2c(c1)C(=O)NC2=O	-2%	i	?	0%	nt	-2
Cc1cccc(CC2C(=O)Nc3ccccc32)c1 (stereo not drawn)	6%[46.1 µM]	-9%	?	-19%	nt	nt
CCn1cc([N+](=O)[O-])c(C(=O)Nc2ccc3c(c2)OCCO3)n1	-19%	-11%	10%	0%	47*	38*
Cn1cc(CNCC2CCCO2)c(-c2ccc(Oc3ccccc3)cc2)n1 (stereo not drawn)	0%[46.1 µM]	i	?	-18%	-16	0
O=C(O)c1ccc(S(=O)(=O)NCc2ccc3c(c2)OCO3)cc1	nt	nt	nt	nt	-2	-4
CN(C)c1ccc(C2Nc3ccccc3C(=O)N2CCCN2CCOCC2)cc1 (stereo not drawn)	nt	nt	nt	nt	43*	31*
CC(=O)N1CCN(C(=O)c2cc3c(s2)CCC(C)C3)CC1 (stereo not drawn)	30%	-1%	4%	-18%	nt	nt
COC(=O)c1ccc(C(=O)NN)cc1	-3%	-10%	?	-2%	29	13
Cc1ccc(Cl)cc1N1CCN(C(=O)c2cn(C3CCCCC3)c(=O)c3c2c2ccccc2n3C)CC1	?	-18%	?	-15%	nt	nt
O=C(O)CSc1ncnc2c1oc1ccccc12	24%	nt	3%	3%	-21	-2
CCOC(=O)C(CCCCC(NC(C)=O)(C(=O)OCC)C(=O)OCC)(NC(C)=O)C(=O)OCC	11%	-4%	22%	-11%	11	8
CC1(C)CC(/C=C/c2ccccc2)=Nc2ccccc2N1	nt	nt	nt	nt	83*	52*
CN(C)S(=O)(=O)c1ccc(-c2csc(-c3cccnc3)n2)cc1	16%	-23%	-2%[46.1 µM]	-15%	21	19
CCn1ccnc1CN(C)Cc1nc(CCC(C)C)no1	11%[46.1 µM]	-11%	?	-7%	37	23
c1ccc(-c2ccc(OCCOCCn3cncn3)cc2)cc1	5%	-13%	-10%[46.1 µM]	-8%	57*	35*
O=C(Cn1cnc2ccccc2c1=O)Nc1ccc2c(c1)OCO2	23%	-17%	?	-9%	+	56*
Nc1ncn([C@@H]2O[C@H](CO)[C@@H](O)[C@H]2O)c(=O)n1	4.1µM*	2.8µM*!	?	6.3µM*	nt	nt
N#Cc1ccc(C(=O)NCC2CCCCC2)cc1	nt	nt	nt	nt	51*	11*
CCCCNC(=S)Nc1ccc(Cl)cc1	3%	-11%	-25%	-9%	45*	16
COC(=O)CCn1nnc(-c2ccc(C)cc2)n1	0%	nt	25%	nt	60*	32*
Cc1ccc(-c2cc3ccccc3nc2N)cc1	nt	nt	nt	nt	71*	18*
COc1ccccc1NC(=O)/C=C1\NC(=O)CS1	-10%	-20%	-9%[46.1 µM]	-12%	84	45
CCOC(=O)C1CCN(Cc2nnnn2CCc2ccccc2)CC1	-19%	nt	18%	nt	46	41*
CCCc1cc(=O)[nH]c(SCC(=O)Nc2cc(S(=O)(=O)N3CCOCC3)ccc2N(CC)CC)n1	-4%[46.1 µM]	i	-21%[46.1 µM]	-1%	nt	nt
